According to PubChem BioAssay AID588763 (NMMLSC, 2011):
Results with a measured potency or affinity are listed apart. Active and inactive are the calls of the source. How the calls were made is not given here.

molecular target: Beta-2 adrenergic receptor (Homo sapiens) (UniProt P07550); experiment: beta2AR agonists driving receptor internalization, dose response, cell-based, FAP fluorogen, flow cytometry, cherry pick 1 (AID 588763); settings: AM2.2-beta2AR cells, 90 min; series mostly up to 33 µM; activation (receptor internalization): at the top concentration
Sequence (P07550 whole entry, looked up): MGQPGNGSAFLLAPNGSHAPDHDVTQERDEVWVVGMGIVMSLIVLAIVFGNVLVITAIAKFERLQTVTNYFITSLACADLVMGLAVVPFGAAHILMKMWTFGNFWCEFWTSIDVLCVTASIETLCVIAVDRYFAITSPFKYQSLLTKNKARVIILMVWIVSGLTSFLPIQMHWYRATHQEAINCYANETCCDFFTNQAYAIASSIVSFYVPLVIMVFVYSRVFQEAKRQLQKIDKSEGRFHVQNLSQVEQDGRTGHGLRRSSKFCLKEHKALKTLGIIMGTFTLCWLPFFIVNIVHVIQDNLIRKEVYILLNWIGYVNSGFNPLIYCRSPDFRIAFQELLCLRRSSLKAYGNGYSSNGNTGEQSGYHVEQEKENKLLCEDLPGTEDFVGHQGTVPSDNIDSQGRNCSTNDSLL

Activation (receptor internalization), inactive:
Cc1ccc(NC(=O)c2cc(N3C(=O)C=CC3=O)ccc2N2CCOCC2)cc1 110%
Cc1ccccc1OCc1nc(-c2ccc(NC(=O)c3ccc4c(c3)OCO4)cc2)no1 2.95%
CCOC(=O)c1ccc(N=c2sc(C(=O)OC)cc(=O)n2-c2ccc(C(=O)OCC)cc2)cc1 35%
COC(=O)c1ccc(CN2CCC(Oc3ccc(C(=O)N4CCCCC4)cc3)CC2)cc1 -1.5%
Fc1ccc(Sc2nc(-c3ccccc3)nnc2C(F)(F)F)cc1 101%
Cc1ccccc1NC(=O)COc1ccc(S(=O)(=O)N2CCCC2)cc1C -0.639%
COc1ccc(N2CCN(C(=O)CN(C)S(=O)(=O)c3cc(C)ccc3OC)CC2)cc1 -4.19%
O=C(Nc1ccc2nc(-c3cccs3)c(-c3cccs3)nc2c1)N1CCOCC1 20.4%
COc1ccc(-c2nc3c4ccccc4ccn3c2CN2CCOCC2)cc1OC -4.07%
COc1ccc(Cl)cc1NC(=O)COc1ccc(S(=O)(=O)N2CCOCC2)cc1C 20.1%
O=C(Nc1ccc(NC(=O)c2ccccc2F)cc1)c1cccs1 -0.287%
COC(=O)[C@@H](NC(=O)c1cc(COc2cncc(Cl)c2)on1)c1ccccc1 2.04%
CC(NCCc1ccc(O)cc1)C(O)c1ccc(O)cc1 (stereo not drawn) -3.89%
COc1ccc(-n2nc3c(N4CCC(C(=O)NCc5cccc(C)c5)CC4)nnc(C)c3c2C)cc1 48.5%
COC(=O)c1ccccc1NC(=O)Cn1nnc(-c2ccc(OC)cc2)n1 -4.84%
COc1ccc(Cn2nc(-c3ccccc3)c(N3CCCCC3)cc2=O)cc1 16.6%
O=C(c1ccc(OC2CCN(Cc3cccc(OCCO)c3)CC2)cc1)N1CCCC1 -12.7%
Cc1cc(S(=O)(=O)N2CCOCC2)ccc1OCC(=O)Nc1ccccc1C(F)(F)F 4.85%
CC1CCCN(C(C(=O)Nc2ccc3c(c2)OCO3)c2ccccc2)C1 (stereo not drawn) 35.9%
COCc1ccc(CN2CCCC(C(=O)Nc3ccc(-c4cccc(OC)c4)cc3)C2)o1 (stereo not drawn) 24.9%
COc1ccccc1-c1cc(C(F)(F)F)nc(S(=O)(=O)CCCC(=O)N2CCCCC2C)n1 (stereo not drawn) 91.2%
Cc1cc(S(=O)(=O)N2CCCCC2)ccc1OCC(=O)Nc1ccccc1 2.64%
O=C(Cn1nnc(-c2ccccc2)n1)Nc1ccccc1N1CCOCC1 -11.5%
CCN(CC)S(=O)(=O)c1cc(C(=O)Nc2cc(Cl)ccc2N2CCN(C)CC2)ccc1Cl 24.4%
N=c1n(CC(=O)c2ccc([N+](=O)[O-])cc2)c2ccccc2n1Cc1ccccc1 101%
CCc1ccc(CN(C)C(=O)c2cc(COc3cncc(Cl)c3)on2)cc1 -3.26%
COc1ccccc1N1CCN(C(=O)CN(C)S(=O)(=O)c2cc(C)ccc2OC)CC1 77.6%
COc1ccccc1C(=O)Nc1ccc(S(=O)(=O)N2CCCCC2c2cccnc2)cc1 (stereo not drawn) -6.5%
COc1cc(NC(=O)c2ccco2)c(OC)cc1NC(=O)c1cc(OC)c(OC)c(OC)c1 4.51%

outcome, inactive:
COCC(C)NC(=O)CCS(=O)(=O)c1nc(-c2ccc(OC)cc2)cc(C(F)(F)F)n1 (stereo not drawn)
CN(CC(=O)N1CCN(c2ccc(F)cc2)CC1)S(=O)(=O)c1ccc(F)cc1
COc1ccc(OC)c(S(=O)(=O)N(C)CC(=O)N2CCN(c3ccccc3F)CC2)c1
COc1ccc(OC)c(S(=O)(=O)N(C)CC(=O)N2CCN(c3ccc(F)cc3)CC2)c1
